{"source": "PubChem BioAssay AID504832", "about": "(National Center for Advancing Translational Sciences (NCATS), 2011)", "note": "About 18,000 (5.8%) of roughly 310,000 compounds were called active. Not shown: some 22% with an inconclusive outcome. This excerpt belongs to a sample that is enriched for actives. Unmarked numbers belong to inactive results. Calls come from the whole dose curve; as a rule, active = well fitted inhibition curve with a large enough effect; inconclusive = small, poorly fitted or top-dose-only effect, or another doubt; inactive = no such curve, though single readings can be large or run the other way. % is set by controls: 0 for no effect and ±100 for the full control effect; potency is the fitted concentration of half-maximal effect.", "data": [{"assay": "Primary qHTS for delayed death inhibitors of the malarial parasite plastid, 48 hour incubation", "conditions": "P. falciparum luciferase growth in erythrocytes; series mostly up to 28.7 µM; activity change, negative = inhibition: at the top concentration", "from_the_text": "The goal of this screen is to discover new antimalarial compounds that act by inhibiting the development of the apicoplast in the malarial parasite Plasmodium falciparum. The biochemical processes that make this organelle essential for erythrocytic stage parasites are not well understood. However, antibiotics such as azithromycin and tetracycline, which target the apicoplast translational machinery, have a potent antimalarial effect.\nWe have developed a cell-based assay that measures parasite growth based on the expression of an integrated copy of a firefly luciferase reporter. To detect small molecules that cause this \"delayed death\" phenotype, erythrocytes infected with the luciferase-expressing parasites were incubated with compounds for either one or two generations, corresponding to 48 and 96 hours, respectively. Compounds that inhibit parasite growth in the second generation, but not the first, should be enriched in antimalarials that target the apicoplast. Growth inhibition is detected by a decrease in luciferase activity.\nAssay Provider: David Fidock and Eric Ekland, Columbia University\nKeywords: NIH Roadmap, MLPCN, MLI, MLSMR, qHTS, NCGC, qHTS, malaria, luciferase, viability\nFour microliters of culture medium (RPMI 1640 with 0.5% w/v Albumax (GIBCO), 24 mM sodium bicarbonate and 10 ug/mL gentamycin) were dispensed by a Multi-drop Combi into white solid 1536-well plates (Grenier) and 23 nL compound was added by a pin tool. Four microliters of infected erythrocytes (2% hematocrit, 0.1% parasitemia final concentration) in culture medium were dispensed and the plates incubated for 48 hours at 37 C in 5% CO2. Two microliters of luciferase detection reagent was added and luminescence was detected by a ViewLux (PerkinElmer) reader.", "units": {"activity change, negative = inhibition": "%"}, "values": [{"smiles": "CCNC(=S)N(CCN(CC)CC)Cc1cc2cc3c(cc2[nH]c1=O)OCCO3", "activity change, negative = inhibition": -16.8}, {"smiles": "O=C(OCC(=O)c1c[nH]c2ccccc12)c1cccc(O)c1", "activity change, negative = inhibition": 334}, {"smiles": "Cc1ccc(N(CC(=O)Nc2cc(C)cc(C)c2)S(=O)(=O)c2cccc3nonc23)cc1", "activity change, negative = inhibition": -5.21}, {"smiles": "COc1ccccc1OCCCC(=O)Nc1ccc2c(c1)OCCO2", "activity change, negative = inhibition": 15}, {"smiles": "CCn1cc(CN2CCC(C(=O)Nc3cccc(-c4cccc(Cl)c4)c3)CC2)cn1", "activity change, negative = inhibition": -76.4}, {"smiles": "CN1CCc2cc3c(cc2[C@H]1[C@@H]1OC(=O)c2c1ccc1c2OCO1)OCO3", "activity change, negative = inhibition": -8.96}, {"smiles": "Cc1ccc(C(=O)OCC(=O)NCc2cc(C)c(O)c(C)c2)cc1S(=O)(=O)N1CCCCC1", "Potency": "8.28 µM (active)"}, {"smiles": "Cc1ccc(OC(=O)c2cncc(Br)c2)c(C)c1", "activity change, negative = inhibition": -5.17}, {"smiles": "Cc1cc(=O)[nH]c(Nc2cccc(Br)c2)n1", "activity change, negative = inhibition": 24.1}, {"smiles": "CCc1nc2cccnc2n1-c1ccc(C(=O)O)cc1", "activity change, negative = inhibition": 19.8}, {"smiles": "O=c1cc(CN2CCN(S(=O)(=O)/C=C/c3ccccc3)CC2)c2ccc(O)cc2o1", "Potency": "13.1 µM (active)"}, {"smiles": "O=C(CN1C(=O)COc2ccccc21)NCCN1CCc2ccccc2C1", "activity change, negative = inhibition": -9.1}, {"smiles": "COc1ccc(C)cc1N(C)C(=O)c1coc(=O)c2ccccc12", "activity change, negative = inhibition": -11.7}, {"smiles": "Cc1c(C)n2c(SCC(=O)N3CCCC3)nnc2[nH]c1=O", "activity change, negative = inhibition": -28.1}, {"smiles": "CC1CCN(C(=O)COC(=O)c2cc(=O)[nH]c3ccccc23)CC1", "activity change, negative = inhibition": 38.1}, {"smiles": "Cc1cc(Cl)nc(NC(=O)Nc2cccc(Cl)c2)n1", "activity change, negative = inhibition": 90.5}, {"smiles": "COc1ccc(C(=O)NCc2ccc(C)cc2)cc1S(=O)(=O)N1CCCC1", "activity change, negative = inhibition": -27.2}, {"smiles": "CCOC(=O)C1CCN(C(=O)Cn2cc(C#N)c3ccccc32)CC1", "activity change, negative = inhibition": -19.6}, {"smiles": "CN(Cc1c(F)cccc1Cl)C(=O)CNC(=O)c1ccc2c(c1)OCO2", "activity change, negative = inhibition": 24.5}, {"smiles": "CCOc1ccc(-c2nnc3ccc(SC)nn23)cc1", "activity change, negative = inhibition": 19.5}, {"smiles": "Oc1ccc(Br)cc1/C=N/Nc1ccccn1", "Potency": "1.47 µM (active)"}, {"smiles": "CCCCSCCCNC(=O)C1CCC(CNS(=O)(=O)c2ccc(NC(C)=O)cc2)CC1", "note": "(stereo unspecified)", "activity change, negative = inhibition": 0}, {"smiles": "Cc1ccc(-c2nn(-c3ccc(F)cc3)cc2C(=O)NCC(c2cccs2)N2CCOCC2)cc1", "note": "(stereo unspecified)", "Potency": "10.4 µM (active)"}, {"smiles": "CC(C)n1c(SCC(=O)Nc2ccccc2N2CCCCC2)nc2c1c(=O)n(C)c(=O)n2C", "activity change, negative = inhibition": -8.49}, {"smiles": "Cc1cc2oc(=O)cc(CN3CCN(Cc4ccccc4)CC3)c2cc1C", "activity change, negative = inhibition": -7.77}, {"smiles": "COc1cc(Br)c(-c2sc(Nc3ccccc3)n[n+]2-c2ccccc2)cc1OC", "activity change, negative = inhibition": 2.26}, {"smiles": "Cn1c(N)cc(-c2ccc(F)cc2)c(C#N)c1=O", "activity change, negative = inhibition": -9.99}, {"smiles": "O=C(CNC(=O)OCc1ccccc1)NC1CCCCNC1=O", "note": "(stereo unspecified)", "activity change, negative = inhibition": 0.406}, {"smiles": "COc1cc([N+](=O)[O-])ccc1NC(=O)COC(=O)CCOc1ccc(C)cc1", "activity change, negative = inhibition": -17.7}, {"smiles": "NC(=O)c1ccc(Nc2ccc3nonc3c2[N+](=O)[O-])cc1", "activity change, negative = inhibition": 27.2}, {"smiles": "COc1cccc(C(=O)N2CCC(n3nccc3NC(=O)C3CCOC3)CC2)c1", "note": "(stereo unspecified)", "activity change, negative = inhibition": 1.74}, {"smiles": "Cc1ccc(-c2cc(C(=O)NCc3cn(C)nc3C)c3cc(Br)ccc3n2)cc1", "Potency": "2.94 µM (active)"}, {"smiles": "CC(NCc1cccs1)C(=O)Nc1cc(Cl)cc(Cl)c1", "note": "(stereo unspecified)", "activity change, negative = inhibition": -12.9}, {"smiles": "O=C(CSc1nc2ccccc2c(=O)[nH]1)Nc1nc(-c2ccc(Br)cc2)cs1", "activity change, negative = inhibition": 4.63}, {"smiles": "CC(C)N(C(=O)Cn1cc(S(=O)(=O)CC(=O)N2CCOCC2)c2ccccc21)C(C)C", "activity change, negative = inhibition": -2.29}, {"smiles": "c1ccc(C2CCC(N3CCC(N4CCCCC4)CC3)CC2)cc1", "note": "(stereo unspecified)", "Potency": "10.4 µM (active)"}, {"smiles": "CC1=NCCN1S(=O)(=O)c1cccc([N+](=O)[O-])c1", "activity change, negative = inhibition": 58.3}, {"smiles": "CC(C)C(=O)Nc1cccc(NC(=S)NC(=O)C(c2ccccc2)c2ccccc2)c1", "Potency": "11.7 µM (active)"}, {"smiles": "COc1ccc2nc(/N=C(\\N)NC(=O)Nc3ccccc3)nc(C)c2c1", "Potency": "1.85 µM (active)"}, {"smiles": "COc1ccccc1C(=O)NC(CCSC)C(=O)NNC(=O)c1ccccc1C", "note": "(stereo unspecified)", "activity change, negative = inhibition": 6.75}, {"smiles": "NS(=O)(=O)c1ccc(NC(=S)N2CCCC2)cc1", "activity change, negative = inhibition": 18.3}, {"smiles": "COCCn1cnc2c1c(=O)n(CC(=O)NN)c(=O)n2Cc1ccccc1", "activity change, negative = inhibition": -4.05}, {"smiles": "CC(C)(C)C(=O)CN1C2=NCCN2c2ccccc21", "activity change, negative = inhibition": 0.643}, {"smiles": "COc1ccc(CC(=O)Nc2nc(-c3ccc(F)c(F)c3)cs2)cc1OC", "activity change, negative = inhibition": -10.2}, {"smiles": "Cn1cccc1/C=N/NC(=O)CNc1cccc2ccccc12", "activity change, negative = inhibition": -2.89}, {"smiles": "O=C(O)c1cc2c(cc1NC(=O)c1c(F)cccc1Cl)OCCCO2", "activity change, negative = inhibition": 6.31}, {"smiles": "O=C(Nc1ccc(S(=O)(=O)N2CCCCC2)cc1)C1CC(=O)N(c2ccc(F)cc2)C1", "note": "(stereo unspecified)", "Potency": "5.22 µM (active)"}, {"smiles": "NS(=O)(=O)c1ccc(CCNc2nc(C(F)(F)F)nc3ccccc23)cc1", "activity change, negative = inhibition": -26.2}, {"smiles": "O=S(=O)(c1cccc(Cn2nnc(-c3ccc(F)cc3)n2)c1)N1CCOCC1", "activity change, negative = inhibition": 0.852}, {"smiles": "COc1ccc(C(O)(C2CCCCC2)C(CN2CCCC2)c2ccccc2)cc1", "note": "(stereo unspecified)", "Potency": "11.7 µM (active)"}, {"smiles": "CCCCc1ccc(NC(=S)NCCCN2CCOCC2)cc1", "activity change, negative = inhibition": -23.5}]}]}
